Consider 100 compounds from ChEMBL document CHEMBL3988442, “University of Dundee, Small-Polar-MMV Screening Library” (2021).

Out of some 48,000 compounds screened, about 13,000 (27%) showed an effect of 50% or more. Some of the results follow.

The experiment concerns Wolbachia pipientis. Briefly: Anti-Wolbachia Cell-Based Screen. Format: functional. Set-up: scale not given: in the data most compounds retested in dose-response had high values. Conditions: 5 µM.
With `CCc1noc(C(C)N(C)Cc2ccc(OC)c(OC)c2)n1` (stereo not given), the “Percent Effect” value is on record as 9.709%.
The same measure for `O=C(NCC1CC1)C1CCC2(CN(C(=O)c3ccno3)C2)O1` (stereo not given): -9.78%; for `Cc1nc(CCCNC(=O)[C@H]2CNC[C@@H](C(=O)N3CCCC3)C2)sc1C`: 84.73%.
Regarding `Cc1nn(C)c2nc(N3CCN(Cc4nccn4C)CC3)sc12`, the “Percent Effect” value turned out to be 103.8%.
For `COCCN(C)C(=O)c1nc2c(s1)CCCN2c1ncccn1` the value was -1.851%; for `CSc1ncc(CNC(C)c2cnn(-c3ccc(F)cc3F)c2C)cn1` (stereo not given), -22.9%; for `CCCn1cnnc1CN(C)C(=O)CCC(=O)Nc1cc(C)ccc1F`, -24.09%.
Take `CCn1c(C2CCCN(Cc3ccc(OC)c(C)c3C)C2)nn(C)c1=O` (stereo not given): the “Percent Effect” value is recorded as 24.51%.
`CN1CCCCC12CCN(c1nncs1)C2` (stereo not given): the “Percent Effect” value is on record as -10.05%.
As for `CCn1cc(NC(=O)C2CCN(Cc3nc(C(C)C)no3)CC2)cn1`, the “Percent Effect” value is on record as 89.67%.
For the compound `CN(Cc1ccncc1)C1CC2(CCN(c3ncc(F)cn3)CC2)C1.O=C(O)C(F)(F)F.O=C(O)C(F)(F)F`, the “Percent Effect” value is -2.894%.
In the case of `O=C(c1cccs1)N1CCCn2cnc(COCC3CC3)c2C1`, the “Percent Effect” value was 6.591%.
For `COc1cccn(CC(=O)N(C)Cc2ccoc2)c1=O` the value was -6.863%; for `O=C1CC(c2ccncc2)c2c(c(C(=O)O)cn2-c2ccc(F)cc2)N1` (stereo not given), 5.752%.
Turning to `COc1cccc(S(=O)(=O)CCNC2CCc3ncnn3C2)c1` (stereo not given), the “Percent Effect” value was found to be 109.9%.
Consider `COc1ccc(CN2CCC[C@@H]3CN(C(=O)c4ccco4)C[C@@H]32)cc1.O=C(O)C(F)(F)F`, for which the “Percent Effect” value is 6.144%.
Turning to `CN(C)CCOCc1ncn2c1CN(c1ncc(F)cn1)CCC2.O=C(O)C(F)(F)F`, the “Percent Effect” value was -8.613%.
The same measure for `Cc1ccc(C(N)c2cccc(S(C)(=O)=O)c2)cc1` (stereo not given): 1.85%; for `O=C(Nc1ccccc1OCC(F)F)N[C@@H]1C=C[C@H](CO)C1`: -12.74%.
The same measure for `Cn1cccc1C(=O)N1CCC2(CCCN2S(C)(=O)=O)CC1`: -6.458%; for `Cc1cc2cc(CNC(=O)c3cnn4c3OCCC4)ccc2[nH]1`: 3.624%; for `Nc1nc(CCCNC(=O)c2ccccc2C2CCNC2)cs1` (stereo not given): 16.63%.
Regarding `Cn1ncnc1NS(=O)(=O)c1ccc(F)cc1`, the “Percent Effect” value came out at -13.8%.
The same measure for `COc1cc(C(=O)N(C)C(C)Cc2cc(C)ccn2)ccn1` (stereo not given): -2.709%.
Turning to `CCNc1nc(C)c(C(=O)N2CCC(C(O)Cc3ccccc3)CC2)s1` (stereo not given), the “Percent Effect” value is recorded as 94.25%.
For `O=C(Nc1cc(C(F)(F)F)c[nH]c1=O)C1CCNCC1` the value was 76.16%.
For `Cc1cnc(N2CCC3(C2)CN(S(=O)(=O)C2CC2)C3)nc1` the value was -23.78%.
As to `CC1=N[C@@]2(CC[C@@H]3CN(CC4CC4)C[C@@H]32)C(=O)N1CC(C)C.O=C(O)C(F)(F)F`, the “Percent Effect” value was -11.12%.
The same measure for `COCC(=O)N1CCC2(CC(C(=O)NCc3cccnc3)=NO2)C1` (stereo not given): -9.027%; for `O=C(Cc1ccccc1F)N1CCCCC1c1ccn2ccnc2n1` (stereo not given): 125%.
On to `CS(=O)(=O)c1ccc(OCCNCc2cccc(Cl)c2)cc1`, for which the “Percent Effect” value is reported as 6.711%.
Consider `CC(C)c1nc(/C=C/c2ccc(O)c(Cl)c2)ncc1C(=O)O`, for which the “Percent Effect” value came out at 6.301%.
For `Cc1cccc(C(=O)N2C[C@H]3CC[C@@H]2CN(S(=O)(=O)N(C)C)C3)n1`, the “Percent Effect” value is listed as -20.97%.
The same measure for `CN(C)Cc1ccccc1NC(=O)c1ccc(C#N)cc1`: 4.666%; for `CCc1ccc(C(C)NC(=O)c2ccc(CS(C)(=O)=O)o2)cc1` (stereo not given): -17.56%.
Regarding `Cc1ccsc1CN(C)C(=O)C1CCCN(C(N)=O)C1` (stereo not given), the “Percent Effect” value was 8.59%.
For the compound `O=C(C1CCCO1)N1CCc2onc(-c3ccc(Cl)cc3)c2C1` (stereo not given), the “Percent Effect” value stood at 0.5907%.
For `O=C(COC1CCCC1)NC(C(=O)Nc1cc[nH]n1)c1ccccc1` (stereo not given) the value was -15.76%; for `Cc1nc(NC(=O)COCC(F)(F)F)ccc1Br`, 2.547%; for `Cc1cccc(NC(=O)N2CCC3(CCC(C(=O)N(C)C)O3)CC2)c1` (stereo not given), 100.6%.
With `Cn1ncc2c1C(COCC1CC1)CN(Cc1nccs1)C2` (stereo not given), the “Percent Effect” value was -9.049%.
For `CCOCC1c2c(ncn2C)CCN1C(=O)c1ccoc1` (stereo not given) the value was 86.79%; for `CC(=O)N1CCN(c2ccc(Cl)nn2)C(=O)C1`, 106.1%.
For `CSCCC1c2nc[nH]c2CCN1Cc1ccccc1C#N` (stereo not given) the value was -9.025%; for `COCCCNC(=O)Cc1cc(-c2ccccc2)on1`, -3.078%.
For `N[C@@H](Cc1c[nH]cn1)C(=O)N1CCC(Oc2ccc(F)cc2)CC1` the value was 142.9%; for `Cc1cc(CN(C)CC2(O)CCCN(CCC3CCCCC3)C2=O)no1` (stereo not given), -6.768%; for `COc1ccc(OC)c(S(=O)(=O)NC(=O)C(C)OC)c1` (stereo not given), 1.842%.
As to `Cc1cc(CN(C)C(=O)C(c2ccccc2C)N(C)C)on1` (stereo not given), the “Percent Effect” value was -6.719%.
For `Cc1nc2c(c(NCCc3nc(C)c(Cl)s3)n1)CCNCC2`, the “Percent Effect” value is listed as 2.221%.
The same measure for `O=C(NCC1CCOC1)c1csc(Cc2ccccc2)n1` (stereo not given): 5.242%; for `Cc1cc(-c2nccs2)nc(C2CCN(Cc3cccs3)CC2)n1`: 113.5%.
The same measure for `O=C(NCCNc1ncccn1)N1CCCC(C(F)(F)F)C1` (stereo not given): -15.03%; for `CSCCCNc1nccc(-c2cc(C(=O)O)ccn2)n1`: -11.9%; for `Clc1cccc(-c2cccc(N3CCC(NC4CCOCC4)CC3)c2)c1`: 91.89%.
For `COCCCNc1ncc(-c2cccc(F)c2)c(-c2nccn2C)n1` the value was 116.3%; for `O=C(c1ccc(-n2ccnn2)cc1)N(CC1CC1)c1cccnc1`, -13.01%.
Regarding `CC(C)n1nc(CN(C)C)c2c1CN(C(=O)CC1CC1)CC2.O=C(O)C(F)(F)F`, the “Percent Effect” value was -12.31%.
The same measure for `CCN1Cc2ccccc2CC2(CCN(CC3CCC3)CC2)C1=O`: 112.5%; for `COc1ccc(N(C)C(=O)c2ccc(Cl)c(S(C)(=O)=O)c2)cn1`: -5.224%.
`Cc1cc(=O)[nH]c(SCC(=O)N(C)CC2Cc3ccccc3CN2C)n1` (stereo not given): the “Percent Effect” value is -1.755%.
As to `CCNC(=O)CCC(=O)Nc1nc(C)c(Cc2ccc(F)cc2)s1`, the “Percent Effect” value is recorded as -19.82%.
On to `Cc1cc(C)cc(OCCN(C)Cc2cscn2)c1`, for which the “Percent Effect” value is recorded as -4.131%.
Take `CSc1ccccc1CN1C[C@H]2C(=O)N(CC3CC3)C[C@@]2(C(=O)O)C1`: the “Percent Effect” value is recorded as 6.148%.
As to `O=C(c1cnc(Nc2ccccc2)nc1)N1CCC2(CCNCC2)CC1`, the “Percent Effect” value is given as 2.873%.
Turning to `CCCc1nc(Cn2c(=O)n(C)c3ccccc32)no1`, the “Percent Effect” value is recorded as -1.157%.
For `Cc1cc(C2CCCN(C(=O)c3cccnc3)C2)ccn1` (stereo not given) the value was 84.57%; for `Fc1ccccc1CN(CCCn1ccnc1)CC1CCOC1.O=C(O)CC(O)(CC(=O)O)C(=O)O` (stereo not given), 96.39%; for `O=C(O)C(F)(F)F.O=C(O)C(F)(F)F.O=c1ccc2c(n1CCN1CCCC1)CCN(Cc1ccoc1)CC2`, -0.3339%.
Consider `CC(C)NC(=O)CNC(=O)OC(C)(C)C`, for which the “Percent Effect” value was -14.72%.
For `CN1CC(=O)N(c2cnn(C)c2)CC12CCN(Cc1nccn1C)C2.O=C(O)C(F)(F)F.O=C(O)C(F)(F)F` (stereo not given) the value was -9.756%.
In the case of `Cc1csc([C@H]2C[C@@H]3CCN(C(=O)c4ccnnc4)C[C@H]3O2)n1`, the “Percent Effect” value is -2.379%.
The same measure for `Cc1ccoc1C(=O)N1CC[C@@H]2CN(C3CCOCC3)CCO[C@@H]2C1.O=C(O)C(F)(F)F`: 107.8%; for `NC(=O)CCC1CCCN(c2ccnc3cc(F)ccc23)C1` (stereo not given): 94.8%.
Turning to `Cn1nccc1-c1nc2c(cc1C(=O)O)CCN(CC1CC1)CC2`, the “Percent Effect” value was -6.641%.
For `O=C(NCC1CC2(CO1)CN(c1nncs1)C2)C1CCC1` (stereo not given) the value was 113.3%; for `Cc1noc(C)c1C(=O)NCC(c1ccc(F)cc1)N(C)C` (stereo not given), -4.601%; for `CO[C@H]1CN(C(=O)c2ccc[nH]2)[C@@H]2COC[C@H]12`, 98.6%.
On to `CCC(C)[C@H](NC(=O)c1cc(Br)ccc1-n1cnnn1)C(=O)OC` (stereo not given in full), for which the “Percent Effect” value is given as 6.622%.
Turning to `Cc1cccc(CN2CCN(c3ncnc4[nH]ccc34)CC2CCO)n1` (stereo not given), the “Percent Effect” value was 6.168%.
The same measure for `CN(C)C(CNC(=O)CCNC(=O)OCC(F)(F)F)c1ccsc1` (stereo not given): -11.09%.
For the compound `Cc1ccc(NC2CCN(C(=O)C(C(C)C)n3cncn3)CC2)nn1` (stereo not given), the “Percent Effect” value came to 114.7%.
`CC(c1ccccn1)N(C)Cc1ccc(-n2ccnc2)cc1` (stereo not given): the “Percent Effect” value was determined as 100.9%.
Take `COC(=O)N1CCN(C(=O)c2ccc(C)c(N3CCNC3=O)c2)CC1`: the “Percent Effect” value is given as -15.45%.
For `O=C(N1CCC(Oc2ccncc2)C1)C1(c2ccc(F)cc2)CC1` (stereo not given) the value was -3.796%; for `CC(C)(C)OC(=O)NC(C)(C)c1noc(CN2CCCCC2)n1`, 1.243%; for `COc1ccc(C(=O)n2nc(C)c(C)c2C)cc1`, 10.75%.
The same measure for `CCCN(C)c1ccc(C(=O)Nc2c(C)nn(C(C)C)c2C)cc1`: 9.882%; for `Cn1cc(C(=O)N2CCOc3ccccc32)ccc1=O`: -9.078%.
On to `CC(O)CNc1nc(-c2cccnc2)nc2c1CCC2` (stereo not given), for which the “Percent Effect” value is on record as -9.754%.
For the compound `O=C(N1CCOCC1)[C@@]12CCO[C@@H]1CCN(Cc1cccc(F)c1)C2.O=C(O)C(F)(F)F`, the “Percent Effect” value is 102.7%.
For `Cc1ncsc1COC(=O)c1cccc2c1OCCO2`, the “Percent Effect” value turned out to be 128%.
The same measure for `CSC(CNS(C)(=O)=O)c1cccc(Cl)c1` (stereo not given): 9.109%.
For `CCC1CN(C(=O)c2ccccc2N2CCCC2)CCN1C(C)C` (stereo not given) the value was -3.455%; for `CNC(=O)COc1cccc(CNCc2c(C)noc2C)c1`, -88.14%.
For `COCc1c(Cl)cccc1NC(=O)NCc1cccc(N(C)C)n1` the value was 23.29%; for `Cc1cc(C(=O)N2CCC(c3nccn3Cc3ccncc3)CC2)no1`, -16.29%.
As for `O=C(C1CC1)N1C[C@H]2CNC[C@@]2(C(=O)NCCCc2ccccc2)C1`, the “Percent Effect” value is -23.56%.
The same measure for `Cc1cnccc1NCCNC(=O)C1CCCN(Cc2ccco2)C1` (stereo not given): 5.628%; for `O=C1NCCN(C(=O)CN2CCOC2=O)C1c1cccc(F)c1` (stereo not given): 1.4%.
